Data published in PubChem BioAssay.
“And” between values parts separate entries of the source, which are not always exact repeats. Identical values can stand only once.

Assay: osmotic lysis modulators in infected erythrocytes, primary screen, PSAC antagonist project, cell-based, P. falciparum Indochina, OD700, 3 h (AID 1156)
Conditions: higher = more signal, called active from +8 up or from −8 down

z-score, inactive:
CC(CO)N1C(=O)[C@@H]2C3C(=O)OCCC=C[C@H]3OC23C=CCN(c2ccc(Cl)cc2)C(=O)[C@@H]13 (some centres undefined) 0.741 and 0.968
CCOC(=O)NN=C1C[C@@H](O)[C@@H](O)[C@@H]2[C@@H]3C(=O)N(Cc4ccc5c(c4)OCO5)C(=O)[C@@H]3CC[C@@H]12 1.34
C=CCN(C(=O)C(c1cccs1)N(C(=O)/C=C\C(=O)O)c1ccc(CCO)cc1)C(C)(C)C (centres undefined) -0.518 and -0.338
C=CCN(C(=O)C(c1cccs1)N(C(=O)/C=C\C(=O)O)c1c(Cl)cccc1CO)C(C)(C)C (centres undefined) -0.741 and -0.659
C=CCN(CCCCC)C(=O)C1N(c2c(Cl)cccc2CO)C(=O)C2C(C(=O)O)C3C=CC21O3 (centres undefined) 0.418 and 0.0852
C=CCN(CCCC)C(=O)C(c1cccs1)N(CCOCCO)C(=O)/C=C\C(=O)O (centres undefined) -0.114 and 0.0221
CCCCCN1CC=CC23O[C@@H]4C=CCCOC(=O)C4[C@H]2C(=O)N(C(C)CO)[C@@H]3C1=O (some centres undefined) 0.833 and 0.233
COC(=O)[C@H](C)NC(=O)CCC1CC(OC(=O)NCCc2ccc(F)cc2)CC2(CCCC(COC(=O)NCCCN3CCCC3=O)O2)O1 (some centres undefined) 1.05
COC(=O)C1=C(C)N(Cc2ccccc2)C2=C(C(C)=O)C[C@@](O)(C(=O)OC)C(=O)N2[C@@H]1c1ccccc1 0.0531 and -0.0986
C=CCN(CCCCC)C(=O)C(c1cccs1)N(C(=O)/C=C\C(=O)O)c1c(Cl)cccc1CO (centres undefined) -0.0324 and -0.0069
CC(C)CON=C1C[C@@H](O)[C@@H](O)[C@@H]2[C@@H]3C(=O)N(c4cccc(Oc5ccccc5)c4)C(=O)[C@@H]3CC[C@H]12 0.388
C=CCN(C(=O)C(c1cccs1)N(C(=O)/C=C\C(=O)O)C(C)(C)CO)c1ccc(OC)cc1 (centres undefined) 0.029 and -0.675
CCCNC(=O)OC[C@H]1O[C@H](CCON=C(C)CCN2CCc3nc(-c4ccccc4)c(-c4ccccc4)cc3C2)C=C[C@@H]1Oc1ccc(OC)cc1 0.571
C=CC[C@@H](O)c1ccc(O)c(F)c1 -0.0619 and -1.38
C=CCN(Cc1ccccc1)C(=O)C(c1cccs1)N(C(=O)/C=C\C(=O)O)c1c(Cl)cccc1CO (centres undefined) 0.617 and -0.39
CC(C)[Si]1(C(C)C)OCc2cc(CCCc3cc4c(c(CCc5ccccc5)n3)[Si](C(C)C)(C(C)C)OC4)nc(CCc3ccccc3)c21 -1.01 and -0.355
COC(=O)[C@@]1(Cc2ccc(F)cc2)[C@H]2c3cc(C(=O)N4CCCC4)n(Cc4c(CO)[nH]cc(C)c4=O)c3C[C@H]2CN1C(=O)c1ccccc1 0.63 and 0.306
C=CCN(C(=O)C1N(c2ccc(CCO)cc2)C(=O)C2C(C(=O)O)C3C=CC21O3)c1ccc(OC)cc1 (centres undefined) -0.0787 and -0.0798
C=CCN(C(=O)C1N(CCOCCO)C(=O)C2C(C(=O)O)C3C=CC21O3)C(C)(C)C (centres undefined) -0.944 and -0.84
CCOC(=O)c1ccc(NC(=O)O[C@H]2[C@H](OC(=O)Nc3ccccc3)[C@H](OC(=O)Nc3ccccc3)[C@@H](OC)O[C@@H]2CO)cc1 0.433 and -0.123
CC(C)=NOCc1ccc(-c2cn([C@@H]3COC[C@H]3O)nn2)cc1 -0.725
C[C@@H]1CC[C@H]2C(=O)O[C@H](CN=[N+]=[N-])CN2[C@H]1c1ccc(Br)cc1 0.124 and 0.564
C=CCN1C(=O)[C@]2(O[C@H](CCn3cc(CCO)nn3)[C@@H]([Si](C)(C)c3ccc(OC)cc3)[C@@H]2C)c2cc(N3C(=O)c4cccc5cccc3c45)ccc21 -0.152 and -1.17
CC(CO)N1C(=O)[C@@H]2C3C(=O)OCCC=C[C@H]3OC23C=CCN(Cc2ccccc2)C(=O)[C@@H]13 (some centres undefined) 1.21 and 1.05
C=CCN(C(=O)C1N(c2c(Cl)cccc2CO)C(=O)C2C(C(=O)O)C3C=CC21O3)C(C)(C)C (centres undefined) 1.03 and -0.229
O=C1C[C@]2(c3ccc([N+](=O)[O-])cc3)C(=O)N(Cc3ccccc3)c3cc(CO)ccc3[C@H]2N1C1CCCCC1 -0.57 and 4.35
C[C@@H](ON=C1[C@H]2CCn3c(=O)n(-c4ccccc4)c(=O)n3[C@H]2[C@H](O)[C@@H]2O[C@H]12)c1cn([C@H](CO)Cc2ccccc2)nn1 0.373
C=CCN(CCCC)C(=O)C1N(C(C)(C)CO)C(=O)C2C(C(=O)O)C3C=CC21O3 (centres undefined) -0.724 and -1.27
COC(=O)[C@@]1(Cc2ccccc2)[C@H]2c3cc(C(=O)N(C)C)n(C[C@H](O)CO)c3C[C@H]2CN1C(=O)c1ccccc1 1.28 and 0.776
C[C@@H]1CN2[C@@H](CC[C@@H](C)[C@@H]2c2ccc(Br)cc2)C(=O)O1 -0.425 and -0.16
COC(=O)C1=C(C)N(Cc2ccccc2)[C@]23O[C@](C(=O)OC)(C(=O)N2[C@@H]1c1ccccc1)[C@@H](C(=O)OC)[C@H]3C(=O)OC 0.285 and -0.414
C=CCN(Cc1ccccc1)C(=O)C1N(c2ccc(CCO)cc2)C(=O)C2C(C(=O)O)C3C=CC21O3 (centres undefined) 0.0406 and -0.339
CCOC(=O)C[C@H]1[C@H](OC(=O)c2ccccc2-c2ccccc2)[C@@H](NC(=O)Cc2ccc(OC)cc2)c2cc(OCCCO)ccc2N1C(=O)c1ccc2ccccc2n1 0.366 and -0.295
CC(C)CCN1CCc2nc(-c3ccccc3)c3c(c2C1)CO[C@@H](C)C3 -0.895
CCOC(=O)[C@@H]1CC=C2CC1C(=O)N1CCC[C@@H]1[C@H]2O[Si](C)(C)C(C)(C)C (some centres undefined) -0.495 and 0.882
COC(=O)[C@@]1(Cc2ccc(OC)cc2)[C@H]2c3cc(C(=O)N(C)C)n(Cc4ccc(O)c(OC)c4)c3C[C@H]2CN1C(=O)c1ccccc1 2.07 and 1.63
CO[C@H]1COC(=O)CC=C[C@H](C)[C@H](OC)COC(=O)[C@@H](C)COC(=O)CC=C[C@@H]1C -0.146 and 0.4
CCOC(=O)C[C@H]1[C@H](OC(=O)c2ccccc2-c2ccccc2)[C@@H](NC(=O)c2ccccc2)c2cc(OCCCO)ccc2N1C(=O)c1ccc2ccccc2n1 0.195 and -0.416
C=CCN(CCCC)C(=O)C1N(c2c(Cl)cccc2CO)C(=O)C2C(C(=O)O)C3C=CC21O3 (centres undefined) 0.116 and 0.127
